Test results as given in PubChem BioAssay AID588342 (National Center for Advancing Translational Sciences (NCATS), 2011).
About 25,000 (6.9%) of roughly 360,000 compounds were called active. About 9% were inconclusive and are not listed. Calls follow the shape of the dose curve; as a rule, active = well fitted inhibition curve with a large enough effect; inconclusive = small, poorly fitted or top-dose-only effect; inactive = flat fitted curve, though single readings scatter. The list comes from a sample in which actives are over-represented; it also holds similar structures and randomly drawn compounds.

The molecules below were run against Luciferin 4-monooxygenase (Photinus pyralis) (UniProt P08659) (assay: qHTS profiling assay for firefly luciferase inhibitor/activator using purifed enzyme and Km concentrations of substrates (counterscreen for miR-21 project)). Conditions: purified FLuc, luminescence inhibition; series mostly up to 57.5 µM; activity change, negative = inhibition: at the top concentration.
Sequence of Luciferin 4-monooxygenase (Photinus pyralis) (P08659 whole entry, looked up): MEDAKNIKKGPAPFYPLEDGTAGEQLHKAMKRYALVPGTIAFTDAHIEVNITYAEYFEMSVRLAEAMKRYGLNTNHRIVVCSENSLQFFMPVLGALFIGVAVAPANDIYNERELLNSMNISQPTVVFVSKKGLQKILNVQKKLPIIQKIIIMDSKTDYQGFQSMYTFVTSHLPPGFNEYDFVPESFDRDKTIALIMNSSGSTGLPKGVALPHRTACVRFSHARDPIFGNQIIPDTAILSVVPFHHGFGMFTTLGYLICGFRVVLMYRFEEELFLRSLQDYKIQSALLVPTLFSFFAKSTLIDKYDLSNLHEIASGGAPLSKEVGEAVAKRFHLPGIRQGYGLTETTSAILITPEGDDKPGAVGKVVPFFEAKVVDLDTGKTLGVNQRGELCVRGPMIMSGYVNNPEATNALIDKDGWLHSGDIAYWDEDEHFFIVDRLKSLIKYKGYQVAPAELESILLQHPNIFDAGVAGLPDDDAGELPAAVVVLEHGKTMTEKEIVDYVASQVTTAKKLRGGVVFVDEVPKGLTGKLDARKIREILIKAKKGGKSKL
Method in brief: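 Purified P. pyralis luciferase, 10 nM final, with Km-level 10 uM D-luciferin and 10 uM ATP in 50 mM Tris acetate pH 7.5, 10 mM Mg acetate, 0.01% Tween-20, 0.05% BSA; 6-point qHTS titration about 60 µM downward; luminescence read.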
Also: nearly all actives have a fitted effect of over 55% in size.
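For activity change, negative = inhibition in this document: plate controls were vehicle for no effect and reference inhibitor for full effect.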
Potency is read from the fitted curve at half-maximal effect.

Compound	Potency	activity change, negative = inhibition
CC(C)C(=O)Nc1c(O)c2ccccc2[nH]c1=O	–	-1.52% (inactive)
Cc1nc2ccccn2c(=O)c1NC(=O)c1c(F)cccc1F	–	3.3% (inactive)
Cc1[nH]n(-c2ccccc2)c(=O)c1N=Nc1ccccc1C(=O)N1CCCCC1	–	-2.84% (inactive)
CC1CCCN(c2csc3ccc(F)cc3c2=O)C1 (centres undefined)	6.01 µM (active)	–
Cc1c(C(=O)Nc2ccccn2)oc2ccc(Br)cc12	2.13 µM (active)	–
OCCNc1nc(Nc2ccc(Cl)c(Cl)c2)nc2ccccc12	6.01 µM (active)	–
Cc1nn(CC(=O)N2CCN(c3cccc(C(F)(F)F)c3)CC2)c(=O)c2cc3sccc3n12	–	-8.4% (inactive)
COc1cc(NC(=O)Cn2c(=O)n(Cc3ccco3)c(=O)c3oc4ccccc4c32)cc(OC)c1	–	-1.65% (inactive)
O=C1Cc2cc(S(=O)(=O)Nc3cccc(F)c3)ccc2N1	–	4.22% (inactive)
COc1ccc(C(=O)OCC(=O)c2ccc(Cl)s2)c(OC)c1OC	21.3 µM (active)	–
COc1ccc(CNC(=O)CN(Cc2ccccc2Cl)C(=O)c2csnn2)cc1	–	0.712% (inactive)
O=C1N(Cc2ccc3c(c2)OCO3)c2ccccc2C1(O)c1c[nH]c2ccccc12 (centres undefined)	–	3.13% (inactive)
COc1ccc(CCNC(=O)CCCCn2c(=O)c3ccccc3n(Cc3ccccc3)c2=O)cc1OC	–	1.96% (inactive)
CCOc1ccc(N(CC)S(=O)(=O)N2CCCC(C(=O)NCc3ccc(SC)cc3)C2)cc1 (centres undefined)	–	-13.4% (inactive)
O=C(Nc1n[nH]c(C(F)(F)F)n1)c1cccs1	–	2.94% (inactive)
c1ccc(NCc2cccc3ccccc23)nc1	–	-16.5% (inactive)
COc1ccc2c(c1)CCc1c(C(=O)Nc3cc(C)ccc3O)noc1-2	–	-14.2% (inactive)
COc1ccc(-n2ccnc(NCCc3ccc(Cl)cc3)c2=O)cc1OC	–	-9.74% (inactive)
Cc1ccc(S(=O)(=O)N(C)C)cc1NC(=O)CN1c2cccc3cccc(c23)S1(=O)=O	–	5.47% (inactive)
CC(C)c1ccc(Cn2c(COc3ccccc3)nc3ccccc32)cc1	19 µM (active)	–
CCn1c(=O)n(CC)c2cc(N3CCCC3)c(NC(=O)c3ccccc3Br)cc21	–	3.02% (inactive)
COc1cccc(C(=O)Nc2cc3c(cc2Br)OCCCO3)c1	4.78 µM (active)	–

Compound	Potency	activity change, negative = inhibition
CCOC(=O)c1cc2c(=O)n3ccccc3nc2n(CC2CCCO2)c1=NC(=O)c1ccccc1F (centres undefined)	–	-1.04% (inactive)
Cc1cc(C)n(CCC(=O)N2CCN(S(=O)(=O)c3ccc(C)c(C)c3)CC2)n1	–	0.684% (inactive)
COc1cc(F)c(C2=CC(=O)CC(C)(C)C2)cc1F	–	-3.48% (inactive)
COc1cccc(C(=O)NC2(C(F)(F)F)C(=O)Nc3c2c(=O)[nH]c(=O)n3-c2ccc(C)cc2)c1 (centres undefined)	–	-3.45% (inactive)
Cc1oc2ccc(O)c(CN3CCCCC3)c2c1C(=O)Nc1cccc(C(F)(F)F)c1	–	-0.279% (inactive)
CCn1c(SCC(=O)N/N=C/C=C/c2ccccc2[N+](=O)[O-])nnc1-c1ccccc1	–	-1.86% (inactive)
CCCn1nc(C(=O)OCc2nc(N)nc(Nc3ccccc3C)n2)c2ccccc2c1=O	–	-1.32% (inactive)
COc1ccc(NC(=O)CCCNC(=O)Cn2cnc3sc4c(c3c2=O)CCCC4)cc1OC	–	1.63% (inactive)
COc1ccc(S(=O)(=O)NCc2cccn2Cc2cccc(C)c2)cc1	–	-0.767% (inactive)
O=c1cc2nc(-c3ccccc3)nc(SCCOc3ccc(Cl)cc3)n2[nH]1	–	-13% (inactive)
CSCCC(NC(=O)c1ccccc1)C(=O)N1CCN(Cc2ccc(Cl)cc2)CC1 (centres undefined)	–	4.35% (inactive)
O=C(Nc1ccn(Cc2ccccc2)n1)c1cccc(F)c1	4.78 µM (active)	–
CC(OC(=O)CNC(=O)c1cccc(F)c1)C(=O)NC1CCCCC1C (centres undefined)	–	-0.117% (inactive)
Cc1nc(SCCOc2ccc(Cl)cc2)[nH]c(=O)c1Cc1ccccc1	–	0.0351% (inactive)
CCN(CC)S(=O)(=O)c1cc(C(=O)Nc2cc(S(=O)(=O)N3CCOCC3)ccc2N2CCCC2)ccc1F	–	0.283% (inactive)
CCOC(=O)c1c(S(=O)(=O)N2CCCC(C(=O)NCc3cccc(C)c3)C2)c(C)n(C)c1C (centres undefined)	–	-1.83% (inactive)
Cc1cc(Cl)c2oc(C(=O)N(C)C(C)c3ccccn3)c(C)c2c1 (centres undefined)	19 µM (active)	–
COC(=O)c1sc(-c2ccc(C(C)(C)C)cc2)cc1NC(=O)/C=C/C(=O)O	1.51 µM (active)	–
N#CCN(C(=O)COC(=O)C1CC2CCCC(C1)C2=O)c1ccccc1 (centres undefined)	–	0.412% (inactive)
O=C(CSc1nc2ccccc2[nH]1)c1cccs1	6.75 µM (active)	–
O=C(COC(=O)/C=C/c1cn(-c2ccccc2)nc1-c1cccnc1)Nc1ccc(Cl)cc1Cl	–	5.4% (inactive)
CCCC(=O)NC(=S)Nc1ccc(CN2CCOCC2)cc1	–	0.646% (inactive)

Compound	Potency	activity change, negative = inhibition
CC(C)c1ccc(NC(=O)c2ccc3c(O)c(S(=O)(=O)c4ccccc4)c(=O)[nH]c3c2)cc1	1.51 µM (active)	–
COc1cc(N=Cc2c(O)c3ccccc3oc2=O)c(OC)cc1Cl	–	0.283% (inactive)
Cc1ccc(Nc2c(-c3ccc(C)cc3)nc3cnccn23)cc1	–	-14.5% (inactive)
CCOc1ccc(-c2nonc2NC(=O)c2oc3ccc(CC)cc3c2C)cc1	–	-1.22% (inactive)
O=C(Cn1c(=O)nc(-c2ccccc2)c2cc(Cl)ccc21)NCc1ccc(Cl)cc1	–	3.37% (inactive)
COc1ccc(C(=O)Cn2nnc(-c3ccc(N4CCOCC4)cc3)n2)cc1OC	8.49 µM (active)	–
CCOc1ccc(C(C(=O)NCCOC)N(CCOC)C(=O)CCC(=O)Nc2ccccn2)cc1 (centres undefined)	–	-1.94% (inactive)
Cc1ccc(S(=O)(=O)NCCC(=O)NC2CCN(Cc3ccccc3)CC2)cc1	–	4.15% (inactive)
O=C(CCc1ccccc1F)N1CCN(c2ccccc2)CC1	–	3.75% (inactive)
COc1ccc(S(=O)(=O)c2c(Nc3cccc(Cl)c3)sc(C(=O)c3ccccc3)c2N)cc1	–	0.0899% (inactive)
Cc1nc2sccn2c(=O)c1S(=O)(=O)NCCc1ccccc1	–	5.93% (inactive)
O=Cc1c(Cl)cccc1Cl	–	6.02% (inactive)
CC(C)c1c(C(=O)N/N=C/c2ccc(-c3ccccc3)cc2)nnn1-c1nonc1N	–	0.559% (inactive)
CNC(=O)CN1C(=O)c2cccnc2Sc2ccccc21	–	-6.05% (inactive)
O=C(CN1C(=O)CC(c2ccccc2)S(=O)(=O)c2ccccc21)NC1CCCC1 (centres undefined)	–	-2.16% (inactive)
CCN1CCN(c2ncc3c(n2)CC(c2ccccc2O)CC3=O)CC1 (centres undefined)	–	2.06% (inactive)
Cc1cc(C(=O)O)ccc1[N+](=O)[O-]	–	2.58% (inactive)
O=C(CSc1nc2c(c(=O)[nH]1)CN(Cc1ccc3c(c1)OCO3)CC2)Nc1cc(F)ccc1F	–	-4.96% (inactive)
CC1CCCCN1CC(=O)N1CCCc2c1c(=O)oc1ccc(OCc3ccccc3)cc21 (centres undefined)	–	-1.68% (inactive)
CCCc1ccc(C(=O)COC(=O)CN2C(=O)NC3(CCCCC3C)C2=O)cc1 (centres undefined)	26.9 µM (active)	–
